Laboratory results reported in PubChem BioAssay AID1159580 (chemical genetic matrix, 2015).
Where “and” joins values, the source holds several entries; their conditions need not be identical. Equal entries are not always repeated. Hit rate of the full screen: of about 5,500 compounds, about 2,000 (36%) were called active. About 18% were inconclusive and are not listed. No stated cut-off is given here; in the data, active means normalized growth mostly below about 0.91 (no sharp cut-off); inconclusive means no clear call, values can overlap the other calls; inactive means mostly above about 0.92. The list shows a part of the results.

Experiment: chemical genetic growth profiling, strain panel (AID 1159580);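 further: tested at 20 µM; growth read once vehicle control cultures reached saturation at 30 °C; 1 = growth at the plate median or of vehicle wells; lower values mean less growth of the strain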
Details: S. cerevisiae deletion strains, growth OD

Measured: normalized growth

COP(=S)(OC)SCn1nnc2ccccc2c1=O
inactive: locus YAL013W, strain DEP1, active compounds read low 0.987 | locus YAL021C, strain ccr4, active compounds read low 1 | locus YAL026C, strain drs2, active compounds read low 1 | locus YAL030W, strain snc1, active compounds read low 1.03 | locus YBL061C, strain skt5, active compounds read low 1.01 | locus YBR009C, strain hhf1, active compounds read low 1 | locus YBR021W, strain FUR4, active compounds read low 0.887 | locus YBR023C, strain chs3, active compounds read low 0.997 | locus YBR171W, strain sec66, active compounds read low 1.01 | locus YBR229C, strain ROT2, active compounds read low 0.955 | locus YBR231C, strain swc5, active compounds read low 1 | locus YBR279W, strain paf1, active compounds read low 0.992 | locus YCL011C, strain gbp2, active compounds read low 1 | locus YCL016C, strain dcc1, active compounds read low 0.994 | locus YCL029C, strain bik1, active compounds read low 0.974 | locus YCL061C, strain MRC1, active compounds read low 0.996 | locus YCL069W, strain vba3, active compounds read low 1.02 | locus YCR088W, strain abp1, active compounds read low 1.02 | locus YDL005C, strain med2, active compounds read low 1 | locus YDL035C, strain GPR1, active compounds read low 0.921 | locus YDL040C, strain nat1, active compounds read low 1.01 | locus YDL074C, strain BRE1, active compounds read low 0.9 | locus YDL101C, strain DUN1, active compounds read low 0.966 | locus YDL134C, strain PPH21, active compounds read low 0.985 | locus YDL185W, strain tfp1, active compounds read low 0.948 | locus YDL192W, strain arf1, active compounds read low 0.976 | locus YDR001C, strain nth1, active compounds read low 1.02 | locus YDR069C, strain doa4, active compounds read low 0.96 | locus YDR101C, strain arx1, active compounds read low 0.986 | locus YDR137W, strain rgp1, active compounds read low 0.985 | locus YDR150W, strain NUM1, active compounds read low 0.971 | locus YDR159W, strain sac3, active compounds read low 0.927 | locus YDR162C, strain NBP2, active compounds read low 0.963 | locus YDR195W, strain ref2 1.06 | locus YDR297W, strain sur2, active compounds read low 0.998 | locus YDR318W, strain mcm21, active compounds read low 0.972 | locus YDR334W, strain swr1, active compounds read low 1.01 | locus YDR335W, strain msn5, active compounds read low 1 | locus YDR388W, active compounds read low 0.979 | locus YDR392W, strain spt3, active compounds read low 1.03 | locus YDR502C, strain sam2, active compounds read low 0.98 | locus YEL003W, strain gim4, active compounds read low 0.984 | locus YEL037C, strain rad23, active compounds read low 1.01 | locus YEL061C, strain CIN8 (second series), active compounds read low 1.01 | locus YEL061C, strain CIN8, active compounds read low 0.985 | locus YER015W, strain faa2, active compounds read low 1 | locus YER016W, strain bim1, active compounds read low 1.02 | locus YER110C, active compounds read low 0.97 | locus YER111C, strain swi4, active compounds read low 0.996 | locus YER155C, strain BEM2 (second series), active compounds read low 0.999 | locus YER155C, strain BEM2, active compounds read low 0.993 | locus YER167W, strain BCK2, active compounds read low 0.989 | locus YFR010W, strain ubp6, active compounds read low 0.98 | locus YGL078C, strain dbp3, active compounds read low 0.997 | locus YGL086W, strain mad1, active compounds read low 0.992 | locus YGL167C, strain pmr1, active compounds read low 0.992 | locus YGL173C, strain kem1, active compounds read low 1 | locus YGL227W, strain vid30, active compounds read low 0.997 | locus YGL240W, strain doc1, active compounds read low 0.904 | locus YGL248W, strain PDE1, active compounds read low 0.953 | locus YGL253W, strain hxk2, active compounds read low 0.993 | locus YGR078C, strain PAC10, active compounds read low 0.953 | locus YGR135W, strain pre9, active compounds read low 0.969 | locus YGR229C, strain SMI1, active compounds read low 0.956 | locus YGR252W, strain gcn5, active compounds read low 0.824 | locus YHR013C, strain ard1, active compounds read low 0.913 | locus YHR027C, strain rpn1, active compounds read low 1.02 | locus YHR030C, strain SLT2, active compounds read low 0.973 and 0.958 | locus YHR079C, strain IRE1 (second series), active compounds read low 0.983 | locus YHR079C, strain IRE1, active compounds read low 0.979 | locus YHR094C, strain hxt1, active compounds read low 0.99 | locus YHR129C, strain ARP1, active compounds read low 0.967 | locus YHR142W, strain chs7, active compounds read low 0.987 | locus YHR200W, strain rpn10, active compounds read low 0.99 | locus YIL066C, strain RNR3, active compounds read low 0.935 | locus YIL073C, strain SPO22, active compounds read low 0.963 | locus YIL125W, strain kgd1, active compounds read low 0.979 | locus YIR030C, strain dcg1, active compounds read low 0.992 | locus YJL092W, strain hpr5, active compounds read low 1.01 | locus YJL095W, strain BCK1 (second series), active compounds read low 1 | locus YJL095W, strain BCK1, active compounds read low 0.974 and 0.949 | locus YJL115W, strain asf1, active compounds read low 0.991 | locus YJL129C, strain trk1, active compounds read low 1.02 | locus YJL134W, strain LCB3, active compounds read low 0.979 | locus YJL154C, strain vps35, active compounds read low 1.02 | locus YJL164C, strain tpk1, active compounds read low 0.984 | locus YJL166W, strain qcr8, active compounds read low 1.01 | locus YJL168C, strain set2, active compounds read low 0.982 | locus YJL187C, strain SWE1 (second series), active compounds read low 0.977 | locus YJL187C, strain SWE1, active compounds read low 1.01 | locus YJR043C, strain POL32, active compounds read low 0.953 | locus YJR066W, strain TOR1, active compounds read low 0.905
